Experiment [1] in a line: compounds binding Alexa647 anti-His antibody – biochemical, small-molecule microarray, 635 nm fluorescence, artefact control for SMM control protein annotation, primary screen (AID 1128).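 Also: score merges feature fluorescence with signal-to-noise for each printed compound spot.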 The following applies: higher = more signal.
For experiment [2], the system named is Human papillomavirus type 1a E7 protein (residues 1-88). In words: HPV1a E7 small-molecule binders, primary screen, biochemical, small-molecule microarray, residues 1-88, 635 nm (AID 1129). The following applies: small-molecule microarray binding, fluorescence 635 nm; higher = more signal.
Experiment [3] concerns the target Focal adhesion kinase 1 (Homo sapiens) (UniProt Q05397). In words: PTK2 protein binding on printed compound slides – biochemical, small-molecule microarray, 635/667 nm fluorescence, BSA, DTT, primary screen (AID 1130).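 Also: composite of spot emission at 667 nm and signal to noise over triplicate slides.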 As to conditions: 635 nm fluorescence, higher = more signal.
Experiment [4] has as its system Fibrinogen (Alexa647-labelled). Put plainly: Alexa647-fibrinogen binding to printed small molecules – biochemical, small-molecule microarray, 635/667 nm fluorescence, artefact control for SMM control-protein annotation, profiling panel (AID 1131).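 Also: z-score merges 667 nm fluorescence with per-spot signal-to-noise over triplicate slides.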 The following applies: fibrinogen-A647 binding fluorescence, higher = more signal.
The target of experiment [5] is Follistatin (Homo sapiens) (UniProt P19883). Put plainly: FST protein binding to printed compounds – biochemical, small-molecule microarray, 635/667 nm fluorescence, primary screen (AID 1132). The following applies: 635 nm fluorescence, higher = more signal.
Chain of Follistatin (Homo sapiens) (P19883 whole entry, looked up): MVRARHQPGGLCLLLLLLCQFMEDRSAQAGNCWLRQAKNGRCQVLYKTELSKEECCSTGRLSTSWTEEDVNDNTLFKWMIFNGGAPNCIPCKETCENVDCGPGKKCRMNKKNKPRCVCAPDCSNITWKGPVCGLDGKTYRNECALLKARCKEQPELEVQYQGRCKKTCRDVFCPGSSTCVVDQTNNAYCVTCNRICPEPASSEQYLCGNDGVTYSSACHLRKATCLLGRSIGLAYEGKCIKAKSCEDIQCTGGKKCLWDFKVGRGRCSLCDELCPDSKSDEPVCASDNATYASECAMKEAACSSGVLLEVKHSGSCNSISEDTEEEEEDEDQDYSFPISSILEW
Experiment [6] has as its target Fibroblast growth factor 2 (Homo sapiens) (UniProt P09038). In words: basic fibroblast growth factor binding to printed compounds – biochemical, small-molecule microarray, 635/667 nm fluorescence, primary screen (AID 1133). The following applies: FGF2, fluorescence 635/667, higher = more signal.
Experiment [7] can be described thus: JC-1 mitochondrial potential readout, lung cancer cells – cell-based, A549, JC-1 fluorescence, basal, 24 h, 100 nL, profiling panel (AID 1138).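 Also: A549 lung adenocarcinoma cells under basal conditions with no added stimulus; test concentration not given here.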 As to conditions: higher = more signal.
In the next experiment the test system is Lefty1. In words: Lefty1 protein binding to printed compounds – biochemical, small-molecule microarray, 635/667 nm fluorescence, primary screen (AID 1139). The following applies: fluorescence 635/667, higher = more signal.
Experiment [8] deals with wheat germ agglutinin (Triticum aestivum), Alexa647-labelled. In words: Alexa647-WGA lectin binding to printed small molecules – biochemical, small-molecule microarray, 635/667 nm fluorescence, artefact control for SMM control-protein annotation, profiling panel (AID 1140).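 Also: score merges 667 nm feature emission with signal to noise over triplicate slides.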 The following applies: WGA-A647 binding, 635 nm fluorescence, higher = more signal.
The target of experiment [9] is Luciferin 4-monooxygenase (Photinus pyralis) (UniProt P08659). Put plainly: inhibition of purified Photinus pyralis luciferase – biochemical, luminescence, purified enzyme, 2006 set, primary screen (AID 1141).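 Also: cell-free assay with purified firefly luciferase at 100 ng per well in PBS; test concentration not given here.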 The following applies: purified firefly luciferase, SteadyGlo luminescence, 30 min; higher = more signal, called active from +8 up or from −8 down.
Chain of Luciferin 4-monooxygenase (Photinus pyralis) (P08659 whole entry, looked up): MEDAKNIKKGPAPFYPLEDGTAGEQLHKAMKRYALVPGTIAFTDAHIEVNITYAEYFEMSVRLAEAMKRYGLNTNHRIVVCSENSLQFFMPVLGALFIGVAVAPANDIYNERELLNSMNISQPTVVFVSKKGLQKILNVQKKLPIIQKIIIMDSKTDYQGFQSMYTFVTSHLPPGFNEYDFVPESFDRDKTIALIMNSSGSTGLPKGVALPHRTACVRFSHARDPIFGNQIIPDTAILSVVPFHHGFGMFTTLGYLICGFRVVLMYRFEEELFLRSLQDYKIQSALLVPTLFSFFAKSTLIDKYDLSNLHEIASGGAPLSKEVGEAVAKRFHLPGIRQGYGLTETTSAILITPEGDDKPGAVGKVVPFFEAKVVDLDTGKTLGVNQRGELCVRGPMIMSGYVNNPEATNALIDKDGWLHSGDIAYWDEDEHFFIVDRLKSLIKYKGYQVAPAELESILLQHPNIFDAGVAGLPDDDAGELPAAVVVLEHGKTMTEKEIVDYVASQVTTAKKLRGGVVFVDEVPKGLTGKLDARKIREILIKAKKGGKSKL
The test system of experiment [10] is Wnt5a (protein binding on small-molecule microarray). Put plainly: small molecules binding Wnt5a protein – biophysical, small-molecule microarray, 635/667 nm fluorescence, primary screen (AID 1142).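 Also: fluorescence read at 667 nm with signal to noise per printed feature.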 As to conditions: 635 nm fluorescence, higher = more signal.
Experiment [11] is described as follows: ATP-based viability of Huh7 replicon cells – cell-based, CellTiter-Glo luminescence, basal, 48 h, cytotoxicity control for HCV replication inhibitor project, primary screen (AID 1143).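 Also: Huh7 hepatoma cells carrying a hepatitis C replication reporter with no stimulus; test concentration not given here.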 The following applies: higher = more signal, called active from +8 up or from −8 down.
The nature of experiment [12]: Pseudomonas biofilm growth suppression – PAO1 strain, BacTiter-Glo luminescence, LB-PBS, primary screen (AID 1144). As to conditions: P. aeruginosa PAO1 biofilm, 12 h, higher = more signal.
A short description of experiment [13]: basal CRE-LacZ reporter activity in PC12 – cell-based, unstimulated, primary screen (AID 1145). As to conditions: no forskolin, luminescence, 4.5 h, higher = more signal, called active from +8 up or from −8 down.
Experiment [14] is described as follows: forskolin-driven CRE-LacZ activity in PC12 – cell-based, CRE-LacZ reporter, forskolin-stimulated, primary screen (AID 1146).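 Also: PC12 cells with 6xCRE LacZ reporter stimulated by forskolin 10 µM; beta-galactosidase reporter signal reflecting CREB driven transcription.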 As to conditions: luminescence, 4.5 h, higher = more signal, called active from +8 up or from −8 down.
Experiment [15] concerns the target Streptavidin (Streptomyces avidinii) (UniProt P22629). Put plainly: compounds binding control protein streptavidin – biophysical, small-molecule microarray, 635/667 nm fluorescence, artefact control for SMM compound annotation, primary screen (AID 1147).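 Also: signal reflects streptavidin binding to arrayed compounds as a control protein.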 As to conditions: higher = more signal.
Experiment [16] can be described thus: probe aInhba binding on compound microarray – biochemical, small-molecule microarray, 635/667 nm fluorescence, primary screen (AID 1148).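 Also: score merges 667nm spot fluorescence with signal-to-noise for antibody binding to printed compounds.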 As to conditions: higher = more signal.
In experiment [17] the target is Torsin-1A (Homo sapiens) (UniProt O14656). Put plainly: TOR1A wild-type binding on microarray – cell lysate, small-molecule microarray, lysate, 635/667 nm, primary screen (AID 1149). As to conditions: COS7 hTOR1A-WT lysate, 635 nm fluorescence, higher = more signal.
Chain of Torsin-1A (Homo sapiens) (O14656 whole entry, looked up): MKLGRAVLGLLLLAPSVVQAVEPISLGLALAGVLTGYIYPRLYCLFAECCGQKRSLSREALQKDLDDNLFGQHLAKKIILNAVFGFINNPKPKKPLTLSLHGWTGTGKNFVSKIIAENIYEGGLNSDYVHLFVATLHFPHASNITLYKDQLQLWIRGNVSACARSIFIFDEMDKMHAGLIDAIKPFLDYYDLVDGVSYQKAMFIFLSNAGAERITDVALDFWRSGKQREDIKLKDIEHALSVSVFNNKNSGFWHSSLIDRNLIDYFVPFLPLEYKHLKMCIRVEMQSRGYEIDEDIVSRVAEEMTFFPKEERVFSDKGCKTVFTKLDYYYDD
The target is the same in experiment [18]. Put plainly: torsin A mutant lysate binding on microarrays – cell lysate, small-molecule microarray, COS7 lysate, 635/667 nm fluorescence, primary screen (AID 1150).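 Also: score pools 667 nm emission and signal to noise measuring lysate protein binding.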 The following applies: COS7 hTOR1A mutant lysate, 635 nm fluorescence, higher = more signal.
Experiment [19] has as its system Sonic hedgehog protein (Shh). Put plainly: Sonic hedgehog microarray binding compounds – biochemical, small-molecule microarray, 635/667 nm fluorescence, primary screen (AID 1151).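 Also: Shh protein binding to compounds spotted on small-molecule microarray slides; score combines spot fluorescence intensity with signal-to-noise across triplicate slides.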 The following applies: 635 nm fluorescence, higher = more signal.

Calls of active or inactive are those of the source. Unless noted, no rule for the calls is given here.

Chain of Streptavidin (Streptomyces avidinii) (P22629 whole entry, looked up): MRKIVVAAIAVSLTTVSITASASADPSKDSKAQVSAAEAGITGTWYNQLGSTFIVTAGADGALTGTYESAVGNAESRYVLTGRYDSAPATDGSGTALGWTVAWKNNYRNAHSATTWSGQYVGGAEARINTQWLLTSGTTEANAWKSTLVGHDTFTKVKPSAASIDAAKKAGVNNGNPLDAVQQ
Chain of Fibroblast growth factor 2 (Homo sapiens) (P09038 whole entry, looked up): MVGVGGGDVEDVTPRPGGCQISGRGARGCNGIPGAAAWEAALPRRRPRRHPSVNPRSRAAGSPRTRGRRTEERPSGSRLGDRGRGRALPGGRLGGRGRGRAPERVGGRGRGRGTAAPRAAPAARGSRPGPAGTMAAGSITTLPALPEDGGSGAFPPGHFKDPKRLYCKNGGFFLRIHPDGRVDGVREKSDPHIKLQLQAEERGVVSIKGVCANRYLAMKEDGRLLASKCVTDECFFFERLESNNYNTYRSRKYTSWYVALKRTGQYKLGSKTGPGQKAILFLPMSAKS
Chain of Focal adhesion kinase 1 (Homo sapiens) (Q05397 whole entry, looked up): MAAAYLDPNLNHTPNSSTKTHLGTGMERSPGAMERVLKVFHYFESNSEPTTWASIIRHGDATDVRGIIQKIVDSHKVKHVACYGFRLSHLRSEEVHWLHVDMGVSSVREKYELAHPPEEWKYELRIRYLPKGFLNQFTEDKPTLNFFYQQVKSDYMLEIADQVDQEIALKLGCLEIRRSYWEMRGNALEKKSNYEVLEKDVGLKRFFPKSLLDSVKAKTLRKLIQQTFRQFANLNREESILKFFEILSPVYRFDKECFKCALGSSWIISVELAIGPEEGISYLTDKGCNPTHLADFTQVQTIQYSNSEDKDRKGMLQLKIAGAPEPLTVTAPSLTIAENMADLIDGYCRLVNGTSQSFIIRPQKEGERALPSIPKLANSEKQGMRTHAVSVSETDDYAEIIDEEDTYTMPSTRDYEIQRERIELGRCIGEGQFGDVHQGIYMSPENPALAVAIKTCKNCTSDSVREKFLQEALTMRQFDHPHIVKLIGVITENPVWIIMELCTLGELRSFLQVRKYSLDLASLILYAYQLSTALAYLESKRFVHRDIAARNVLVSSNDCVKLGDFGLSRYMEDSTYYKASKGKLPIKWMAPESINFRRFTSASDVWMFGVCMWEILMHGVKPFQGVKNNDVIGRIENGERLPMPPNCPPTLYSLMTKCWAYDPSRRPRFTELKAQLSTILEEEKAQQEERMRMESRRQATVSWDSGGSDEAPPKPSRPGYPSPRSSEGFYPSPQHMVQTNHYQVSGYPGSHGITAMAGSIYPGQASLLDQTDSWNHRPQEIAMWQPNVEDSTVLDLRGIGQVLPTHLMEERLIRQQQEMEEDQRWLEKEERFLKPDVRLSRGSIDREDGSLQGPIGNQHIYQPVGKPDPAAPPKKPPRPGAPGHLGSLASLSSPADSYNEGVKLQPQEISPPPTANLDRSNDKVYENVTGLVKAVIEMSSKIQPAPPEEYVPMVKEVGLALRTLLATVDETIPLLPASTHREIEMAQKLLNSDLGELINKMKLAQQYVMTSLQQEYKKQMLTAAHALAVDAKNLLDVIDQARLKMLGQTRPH

As to `CC=CC(O)C1C=CC2C(=O)N(C)C(=O)C2N1Nc1ccc([N+](=O)[O-])cc1[N+](=O)[O-]` (stereo not given), the composite z-score in [1] is 2.66; in experiment [2] it was -0.935; in [3] it was 0.247; in [4], -1.22; in [5], -0.0096; in [6], -0.582. In addition, the composite z-score with Lefty1 was 0.0657; in experiment [8], -0.0025; in [10], -0.449; in experiment [15], -0.118; in experiment [16], -0.128; in the experiment with Torsin-1A (Homo sapiens) [17], 0.316. The composite z-score in the experiment with Torsin-1A (Homo sapiens) [18] is -0.297; in experiment [19] it was -0.144. The z-score in experiment [7] was 0.533; in experiment [9], -0.419 (inactive); in experiment [11] it was 1.01 (inactive); in experiment [12], -0.658 (inactive); in experiment [13] it was -0.136 (inactive); in experiment [14], 0.71 (inactive).
Regarding `CC(C)N1C(=O)[C@@]2(c3ccc([N+](=O)[O-])cc3)CC(=O)N(C3CCCCC3)[C@@H]2c2ccc(CO)cc21`, the composite z-score in experiment [1] is 0.111; in [2], -0.695; in experiment [3], -0.0713; in experiment [4], -0.387; in experiment [5], 1.03; in experiment [6] it was 0.356. Further, the composite z-score was 0.297 in the experiment with Lefty1; -0.246 in experiment [8]; -0.0311 in [10]; -0.196 in experiment [15]; -0.045 in experiment [16]; -0.36 with Torsin-1A (Homo sapiens) [17]. For the same molecule, the composite z-score was -0.123 in the experiment with Torsin-1A (Homo sapiens) [18] and 1.02 in experiment [19]. Also, the z-score is -0.24 in experiment [7]; 1.1 (inactive) in [9]; -0.311 (inactive) in experiment [11]; -1.16 (inactive) in experiment [12]; -0.464 (inactive) in experiment [13]; -0.144 (inactive) in [14].
For the molecule `O=C(N1CCCCC1)[C@@]1(Cc2ccccc2)COC(c2ccc(OCCCO)cc2)=N1`, the composite z-score in experiment [1] was determined as 1.85; in [2], 1.2; in experiment [3] it was 0.195; in experiment [4] it was 0.96; in experiment [5], 0.475; in experiment [6], 1.3. The composite z-score was -0.211 with Lefty1; 1.12 in experiment [8]; 1.03 in experiment [10]; 0.85 in [15]; 0.322 in experiment [16]; 0.442 with Torsin-1A (Homo sapiens) [17]. The values for the composite z-score (with Torsin-1A (Homo sapiens) [18]; in experiment [19]) were 0.67 and 0.934, respectively. Also, the z-score is 1.22 in experiment [7]; -0.117 (inactive) in [9]; -2.49 (inactive) in experiment [11]; 0.496 (inactive) in experiment [12]; -0.128 (inactive) in experiment [13]; -0.628 (inactive) in [14].
`COC(=O)[C@@]1(Cc2ccc(OC)cc2)[C@H]2c3cc(C(=O)N(C)C)n(Cc4ccccc4)c3C[C@H]2CN1C(=O)c1ccccc1`: the composite z-score in experiment [1] was 3.25; in [2], 1.14; in experiment [3] it was 0.649; in [4], -0.228; in experiment [5], -0.0192; in experiment [6] it was -0.825. Besides, the composite z-score with Lefty1 is -0.244; in experiment [8], 0.578; in experiment [10], -0.0424; in experiment [15], 0.707; in [16], 0.0882; in the experiment with Torsin-1A (Homo sapiens) [17], -0.0982. Moreover, the results for the composite z-score (in the experiment with Torsin-1A (Homo sapiens) [18]; in experiment [19]) were 0.14 and -1.21, respectively. In addition, the z-score in experiment [7] is 2.63; in [9], 0.84 (inactive); in [11], -3.07 (inactive); in experiment [12] it was -0.784 (inactive); in experiment [13], -0.764 (inactive); in [14] it was 0.592 (inactive).
On to `O=C1NCC(=O)N2[C@@H]1C[C@@H](C(=O)O)[C@H]2c1ccc(O)cc1`, for which the composite z-score in [1] came to 3.15; in experiment [2], 1.19; in [3], 0.278; in [4], 0.8; in experiment [5], 1.38; in experiment [6], 1.9. Further, the composite z-score was found to be 1.56 in the experiment on Lefty1; 0.255 in experiment [8]; 0.27 in experiment [10]; 0.237 in experiment [15]; 0.0104 in experiment [16]; 1.13 with Torsin-1A (Homo sapiens) [17]. The results for the composite z-score (with Torsin-1A (Homo sapiens) [18]; in experiment [19]) were 2.29 and 2.01, respectively. Further, the z-score in [7] is 0.563; in experiment [9], -0.504 (inactive); in [11], -0.286 (inactive); in experiment [12] it was -0.611 (inactive); in [13] it was 0.0084 (inactive); in experiment [14], 0.622 (inactive).

These data come from PubChem BioAssay.
